From PubChem BioAssay (NCI) come the findings set out here.

Common to all, as to assay: NCI-60 one-dose screen, 48 h (100 = growth as untreated, 0 = no growth, -100 = all killed)
Assay [1] has as its system DU-145 prostate. To be noted: 10 µM unless noted.
The subject of assay [2] is K-562 leukemia. As to conditions: 10 µM unless noted.
For assay [3], the system named is MALME-3M melanoma. As to conditions: 10 µM unless noted.
Assay [4] relates to MDA-MB-231 breast. As to conditions: 10 µM unless noted.
For assay [5], the system named is RXF 393 renal. To be noted: 10 µM unless noted.
In assay [6] the test system is SF-268 CNS. As to conditions: 10 µM unless noted.
Assay [7] has as its system SF-295 CNS. To be noted: 10 µM unless noted.
For assay [8], the system named is SF-539 CNS. As to conditions: 10 µM unless noted.
Assay [9] has as its system UACC-257 melanoma. As to conditions: 10 µM unless noted.
In assay [10] the test system is M14 melanoma. As to conditions: 10 µM unless noted.
The subject of assay [11] is HCT-15 colon. To be noted: 10 µM unless noted.
Assay [12] concerns HT29 colon. To be noted: 10 µM unless noted.
For assay [13], the system named is SNB-75 CNS. To be noted: 10 µM unless noted.
Assay [14] deals with SNB-19 CNS. As to conditions: 10 µM unless noted.
The test system of assay [15] is U251 CNS. As to conditions: 10 µM unless noted.
For assay [16], the system named is PC-3 prostate. To be noted: 10 µM unless noted.
Assay [17] deals with SK-MEL-5 melanoma. To be noted: 10 µM unless noted.
The test system of assay [18] is UACC-62 melanoma. To be noted: 10 µM unless noted.
Assay [19] has as its system LOX IMVI melanoma. As to conditions: 10 µM.
For assay [20], the system named is SK-MEL-28 melanoma. To be noted: 10 µM unless noted.

This is part of a sample that, as a whole, favours compounds with a hit. Of some 83,000 tested, about 20% had one in any assay.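 Each cell line was grown in a 96-well plate and treated with one concentration of compound for 48 hours. Values below 10 were considered active.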 A number with no mark means an inactive call. Active and inactive are the calls of the source.

Regarding `Cc1ccc(S(=O)(=O)c2nc(S(=O)(=O)c3ccc(C)cc3)c(Cl)s2)cc1`, the growth in assay [1] is -22.5% (active); in assay [2] it was 5.15% (active); in assay [3], -90.4% (active); in assay [4], -54.5% (active); in assay [5], -76.9% (active); in assay [6], 108%. In addition, the growth in assay [7] is 94%; in [8], -62% (active); in assay [9], 67.2%; in assay [10], 23.7%; in [11], -87.6% (active); in assay [12], -77.5% (active). In addition, the growth is 108% in [13]; 81.4% in assay [14]; -38.5% (active) in assay [15]; 18% in assay [16]; 76.4% in assay [17]; 39.7% in assay [18]. Moreover, the growth in [19] was -93% (active); in [20], 29.4%.
Turning to `O=C(c1ccccc1)c1ccc2nc(-c3ccc(F)cc3)[nH]c2c1`, the growth in assay [1] is 74.9%; in assay [2], 20.9%; in assay [3] it was 73%; in assay [4] it was 42.2%; in assay [5] it was 49.2%; in assay [6], 47.7%. Moreover, the growth in [7] was 97.1%; in [8] it was 50.6%; in [9], 68.5%; in assay [10] it was 54.4%; in [11] it was 23.4%; in assay [12], 63.6%. The growth in [13] was 82%; in assay [14], 75.2%; in assay [15] it was -26.5% (active); in assay [16] it was 56.4%; in [17], 60.2%; in assay [18], 43.2%. In addition, the growth in assay [19] was 14.3%; in assay [20], 63.3%.
Take `O=[N+]([O-])c1ccc(/C=C/c2nc3ccccc3n3c(=S)[nH]nc23)cc1`: the growth was 88% in assay [1]; 70.5% in assay [2]; 101% in assay [3]; 85.9% in assay [4]; 78.7% in assay [5]; 80.1% in [6]. Moreover, the growth in [7] is 125%; in assay [8] it was 98.4%; in [9], 94.8%; in assay [10], 84.4%; in assay [11], 82.1%; in [12] it was 93.4%. Also, the growth in assay [13] is 102%; in assay [14] it was 78.4%; in [15] it was 76.2%; in [16], 65.8%; in assay [17], 61.8%; in assay [18] it was 63.3%. Also, the growth is 91.3% in assay [19] and 82.7% in assay [20].
Take `CCN(CC)c1ccc(/C=N/Nc2nc(-c3ccc(C)cc3)cs2)c(O)c1`: the growth is 97.6% in assay [1]; 62.1% in [2]; 105% in assay [3]; 99.6% in [4]; 87.1% in [5]; 105% in assay [6]. The growth was 93.6% in assay [7]; 106% in [8]; 95.2% in [9]; 99.7% in [10]; 67.2% in assay [11]; 83.5% in [12]. Besides, the growth is 92.1% in assay [13]; 89.6% in assay [14]; 90% in [15]; 70.5% in assay [16]; 79.7% in assay [17]; 80.6% in [18]. The figures for the growth in assay [19] and in assay [20] were 88.2% and 95%, respectively.
Regarding `C#C[C@]1(O)CC[C@H]2[C@@H]3CC=C4c5sc(-c6ccc(O)c(O)c6)nc5CC[C@]4(C)[C@H]3CC[C@@]21C`, the growth in assay [1] is -49.4% (active); in assay [2] it was -51.3% (active); in assay [3], -84% (active); in assay [4], -77.8% (active); in assay [5] it was -90.2% (active); in [6], -76.7% (active). For the same compound, the growth in assay [7] was -94.2% (active); in assay [8], -93.2% (active); in assay [9], -81.7% (active); in assay [10], -87.7% (active); in assay [11] it was -82.2% (active); in [12] it was -80.2% (active). Also, the growth was -81.4% (active) in [13]; -89.4% (active) in [14]; -94.3% (active) in [15]; -58.9% (active) in assay [16]; -98.4% (active) in [17]; -74.7% (active) in assay [18]. For the same compound, the growth in [19] is -92.9% (active); in assay [20], -80.3% (active).
Take `OCC1(CCCc2ccccc2)CCCN(c2nccc3ccccc23)C1` (stereo not given): the growth is 68.3% in assay [1]; 18.6% in assay [2]; 24.8% in assay [3]; 52.1% in [4]; 61.1% in [5]; 61.8% in [6]. Besides, the growth in assay [7] was 17%; in [8] it was 43.1%; in assay [9] it was 10.6%; in assay [10] it was 8.76% (active); in [11], 27.7%; in assay [12] it was 21.3%. The growth is 40.5% in [13]; 44.2% in assay [14]; 40.1% in assay [15]; 52.2% in [16]; -60% (active) in [17]; 38.7% in assay [18]. Further, the growth in assay [19] is 35.8%; in assay [20], 32.4%.
With `C#CCOc1cc(N(CC)CC)ccc1C(C(=O)NC(C)(C)C)N(C(=O)C1CCc2cc(F)ccc2O1)c1ccc(F)cc1` (stereo not given), the growth in [1] is 65.3%; in assay [2], 23.6%; in assay [3], 65.6%; in [4], 51%; in assay [5] it was 57.3%; in [6], 47.7%. The growth in [7] is 41.5%; in assay [8], 66.2%; in assay [9] it was 40.3%; in [10], 46.4%; in assay [11] it was 44.6%; in assay [12], 61%. Further, the growth is 60.5% in assay [13]; 41.6% in assay [14]; 37.9% in assay [15]; 17.6% in assay [16]; 33.9% in assay [17]; 35.5% in assay [18]. Moreover, the growth is 42.3% in assay [19] and 66.7% in assay [20].
For the compound `COc1cc2nc(SCc3ccccc3)n(-c3ccc(Cl)cc3)c(=O)c2cc1OC`, the growth in [1] was -10% (active); in assay [2], 2.35% (active); in assay [3] it was -40.8% (active); in [4] it was -6.51% (active); in assay [5], -38.8% (active); in assay [6] it was -12.9% (active). Moreover, the growth in assay [7] was -59.9% (active); in assay [8], -83.6% (active); in [9] it was 38.3%; in assay [10] it was 20.1%; in [11] it was 33.6%; in assay [12], 45.4%. Moreover, the growth was -49.5% (active) in assay [13]; -30% (active) in assay [14]; -73.1% (active) in assay [15]; 1.2% (active) in assay [16]; 82.9% in assay [17]; 29.3% in assay [18]. The growth in assay [19] was -100% (active); in [20], 21.6%.
